Source: the supplement of paper PMC13380429

The compounds below were run on Vero E6 infected with SARS-CoV-2 (assay: morphology score (similarity to uninfected cells); higher = more like uninfected cells). Settings: 24 h.
`CC(=O)NC1N=C(c2ccccc2)c2ccccc2NC1=O` (configuration not stated) (10 µM) was tested, and the morphology score was 0.189.
`CO[C@@]1(NC(=O)Cc2cccs2)C(=O)N2C(C(=O)O)=C(COC(N)=O)CS[C@@H]21` [cefoxitin] (10 µM) gave a morphology score of 0.228.
`COc1cccc2c1c(O)c(C(=O)N(C)c1ccc(C(F)(F)F)cc1)c(=O)n2C` [tasquinimod] (10 µM) gave a morphology score of 0.168.
`Cc1cc(C)nc(NS(=O)(=O)c2ccc(NC(=S)NC(=O)COc3ccc(Br)cc3Cl)cc2)n1` (10 µM) gave a morphology score of 0.0709.
`Nc1ccc(S(=O)(=O)c2ccc(N)cc2)cc1` [dapsone] (10 µM) gave a morphology score of -0.179.
`CCCCCCCCCCCCCCCCOc1nc2ccc(C)cc2c(=O)o1` [cetilistat] (10 µM) gave a morphology score of -0.00505.

These compounds were tested on Vero E6 infected with SARS-CoV-2 (assay: SARS-CoV-2 infection rate relative to infected DMSO; higher = more infection, active = 60 or less). Settings: 24 h.
`CCCCN(CCCC)C(=O)CN1C[C@H](c2ccc3c(c2)OCO3)[C@@H](C(=O)O)[C@@H]1c1ccc(OC)cc1` [atrasentan] (10 µM) was tested, and the SARS-CoV-2 infection rate was 108% (inactive).
With `C[C@@H]1C[C@H]2[C@@H]3CCC4=CC(=O)C=C[C@]4(C)[C@@]3(Cl)[C@@H](O)C[C@]2(C)[C@@]1(OC(=O)c1ccco1)C(=O)CCl` (10 µM) the SARS-CoV-2 infection rate was 78% (inactive).
For `O=C(NCc1cccc(O)c1)Nc1nc(-c2ccncc2)cs1` (10 µM), the SARS-CoV-2 infection rate was 97.8% (inactive).
With `O=[N+]([O-])O[C@H]1CO[C@H]2[C@@H]1OC[C@H]2O[N+](=O)[O-]` [isosorbide-dinitrate] (10 µM) the SARS-CoV-2 infection rate was 112% (inactive).
With `CCOC(=O)N[C@@H]1CC[C@@H]2[C@@H](C1)C[C@H]1C(=O)O[C@H](C)[C@H]1[C@H]2/C=C/c1ccc(-c2cccc(F)c2)cn1` [vorapaxar] (10 µM) the SARS-CoV-2 infection rate was 106% (inactive).
In the case of `O=C(O)CNC(=O)c1nc(Cl)c2ccccc2c1O` (10 µM), the SARS-CoV-2 infection rate is reported as 102% (inactive).
For `C#CCN(C)Cc1ccccc1` [pargyline] (10 µM), the SARS-CoV-2 infection rate was 108% (inactive).
`C[C@H](N)C(=O)N[C@@]1(C(=O)O)C[C@@H](Sc2nnc[nH]2)[C@H]2[C@H](C(=O)O)[C@H]21` (10 µM) was tested, and the SARS-CoV-2 infection rate was 114% (inactive).
For `CCOC(=O)[C@@](C)(N)Cc1ccc(O)c(O)c1` [methyldopate] (10 µM), the SARS-CoV-2 infection rate was 108% (inactive).
In the case of `CN(C)CCC(c1ccccc1)c1ccccn1` (configuration not stated) [pheniramine] (10 µM), the SARS-CoV-2 infection rate is reported as 110% (inactive).
For `CN=c1nc(-c2ccccc2)n(-c2ccccc2)s1` (10 µM), the SARS-CoV-2 infection rate was 97.5% (inactive).
`COc1ccc(NS(=O)(=O)c2ccc(I)cc2)cc1N1CCN(C)CC1` (10 µM) was tested, and the SARS-CoV-2 infection rate was 98.5% (inactive).
With `CO[C@H]1CC[C@H](N(c2cc(C3=CCCCC3)sc2C(=O)O)C(=O)[C@H]2CC[C@H](C)CC2)CC1` (10 µM) the SARS-CoV-2 infection rate was 83% (inactive).
`COc1ccc(-c2nc(N3CCOCC3)c3sc(CN(C)c4ncc(C(=O)NO)cn4)cc3n2)cn1` (10 µM) was tested, and the SARS-CoV-2 infection rate was 116% (inactive).
With `O=[N+]([O-])c1cccc2c(Br)n[nH]c12` [3-bromo-7-nitroindazole] (10 µM) the SARS-CoV-2 infection rate was 110% (inactive).
For `O=C(Nc1ccc(F)cc1)N1CCc2ccccc2[C@@H]1c1ccc(C(F)(F)F)cc1` (10 µM), the SARS-CoV-2 infection rate was 87% (inactive).
`Cc1cccc(C)c1NC(=O)CN1CCN(CCCC(c2ccc(F)cc2)c2ccc(F)cc2)CC1` [lidoflazine] (10 µM) was tested, and the SARS-CoV-2 infection rate was 76.5% (inactive).
In the case of `CN1CCN(c2ncc(-c3cc(Cl)cc(Cl)c3Cl)c(N)n2)CC1` [sipatrigine] (10 µM), the SARS-CoV-2 infection rate is reported as 82% (inactive).
In the case of `Cc1ccc(S(N)(=O)=O)cc1` [para-toluenesulfonamide] (10 µM), the SARS-CoV-2 infection rate is reported as 106% (inactive).
For `CN(C(=O)c1c(O)c2ccccc2n(C)c1=O)c1ccccc1` [roquinimex] (10 µM), the SARS-CoV-2 infection rate was 94.5% (inactive).
For `O=C1c2ccccc2-c2c(NCCc3ccccc3)c(=O)[nH]c3cccc1c23` (10 µM), the SARS-CoV-2 infection rate was 112% (inactive).
`N#CSc1cc(SC#N)c(N)nc1N` (0.833333 µM) was tested, and the SARS-CoV-2 infection rate was 98.5% (inactive).
With `CCOC(=O)CNC(=O)[C@@H]1CCCN1C(=O)Cc1ccccc1` (10 µM) the SARS-CoV-2 infection rate was 104% (inactive).
For `Nc1nc(/C(=C/CC(=O)O)C(=O)N[C@@H]2C(=O)N3C(C(=O)O)=CCS[C@H]23)cs1` [ceftibuten] (10 µM), the SARS-CoV-2 infection rate was 103% (inactive).
For `COc1ccc2cc1Oc1ccc(cc1)C[C@H]1c3c(cc4c(c3Oc3cc5c(cc3OC)CCN(C)[C@@H]5C2)OCO4)CCN1C` [cepharanthine] (10 µM), the SARS-CoV-2 infection rate was 77.5% (inactive).
For `O=C(O)CCCc1ccc(N(CCCl)CCCl)cc1` [chlorambucil] (10 µM), the SARS-CoV-2 infection rate was 94% (inactive).
